{"source": "PubChem BioAssay (Tox21)", "note": "Records with an inconclusive call do not appear. Active and inactive are the calls of the source. Calls come from the whole dose curve; as a rule, active = well fitted activation curve with a large enough effect in the signal ratio in the repeat runs (not every such curve was filed as active); inconclusive = weak or mixed curves; inactive = flat fitted curve, though single readings scatter; the % refers to the signal ratio.", "data": [{"assay": "qHTS assay to identify small molecule agonists of the hypoxia (HIF-1) signaling pathway (AID 1224846)", "details": "HRE-bla ME-180 cells, beta-lactamase ratio, 17 h; series mostly up to 76.8 µM", "excerpt": "U.S. Tox21 Program National Center for Advancing Translational Sciences [NCATS] NIH Chemical Genomics Center [NCGC] U.S. Environmental Protection Agency [EPA] National Institutes of Environmental Health Sciences [NIEHS] National Toxicology Program [NTP] U.S. Food and Drug Administration [FDA] Tox21 Assay Overview: Hypoxia-inducible factor-1 (HIF-1) is the major hypoxia-regulated transcription factor that controls cellular responses to low oxygen concentration. HIF-1 is composed of two subunits: hypoxia responsive HIF-1-alpha and constitutively expressed HIF-1-beta, which is also known as aryl hydrocarbon receptor nuclear translocator. During hypoxic conditions, HIF-1-alpha heterodimerizes with HIF-1-beta and translocates into the nucleus where the HIF-1 complex binds to the hypoxia-response element (HRE) and activates expression of target genes such as VEGF (vascular endothelial growth factor). The HIF-1 pathway is essential to normal growth and development, and is involved in the pathophysiology of cancer, inflammation, and ischemia. Using a beta-lactamase reporter-gene under control of the hypoxia response element, a cell-based assay [CellSensor(TM) HRE-bla ME-180 from Life Technologies, Carlsbad, CA] was used to measure hypoxia-induced signaling. Tox21 10K library compounds were measured for their ability to induce the reporter gene activity.\nTox21 Assay Protocol Summary: HRE-bla ME-180 cells were dispensed at 2,000 cells per well in 6 uL of assay medium containing 0.5% dialyzed FBS into black wall/clear-bottom 1536-well plates using a Multidrop Combi (Thermo Scientific, Waltham, MA) dispenser. After the assay plates were incubated at 37C and 5% CO2 for 5 hrs, 23 nL of compounds dissolved in DMSO, positive controls or DMSO only was transferred to each well of the assay plate using a Pintool station (Kalypsys, San Diego, CA). The assay plates were incubated at 37C and 5% CO2 for 17 hrs. One uL of LiveBLAzerTM B/G FRET substrate (CCF4-AM) (Life Technologies) was added to each well using a Flying Reagent Dispenser (Aurora Discovery, San Diego, CA).", "values": [{"compound": "NC(=O)Cc1cccc2ccccc12", "outcome": "inactive"}, {"compound": "O=C(O)Cc1csc(-c2ccc(Cl)cc2)n1", "outcome": "inactive"}, {"compound": "Cc1cccc(C)c1NC(=O)CC12CCCN1CCC2", "outcome": "inactive"}, {"compound": "CCCCOCCOC(=O)COc1cc(Cl)c(Cl)cc1Cl", "outcome": "inactive"}, {"compound": "COc1cc(C)nc(-n2nc(C)cc2OC)n1", "outcome": "inactive"}, {"compound": "CCCCCCCC1CCCC1=O", "note": "(stereo not given)", "outcome": "inactive"}, {"compound": "CN(C)CCCCCCN(C)C", "outcome": "inactive"}, {"compound": "O=C(O)CCCC[P+](c1ccccc1)(c1ccccc1)c1ccccc1", "outcome": "inactive"}, {"compound": "CC(C#N)(CCC(=O)O)N=NC(C)(C#N)CCC(=O)O", "note": "(stereo not given)", "outcome": "inactive"}, {"compound": "CCCCS(=O)(=O)N[C@@H](Cc1ccc(OCCCCC2CCNCC2)cc1)C(=O)O", "outcome": "inactive"}, {"compound": "CCOC(=O)CCC(=O)OCC", "outcome": "inactive"}, {"compound": "O=[N+]([O-])c1cncn1CCN1CCOCC1", "outcome": "inactive"}, {"compound": "COc1c(N2CCNC(C)C2)c(F)cc2c(=O)c(C(=O)O)cn(C3CC3)c12", "note": "(stereo not given)", "outcome": "inactive"}, {"compound": "CCN1CCOCC1", "outcome": "inactive"}, {"compound": "CC(C)C(=O)OC(=O)C(C)C", "outcome": "inactive"}, {"compound": "CCCCCCCCCC[N+](C)(C)[O-]", "outcome": "inactive"}, {"compound": "COc1ccnc(CS(=O)c2nc3cc(OC(F)F)ccc3[nH]2)c1OC", "note": "(stereo not given)", "outcome": "inactive"}, {"compound": "CC(C)(C)OC(=O)c1cccc(N)c1", "outcome": "inactive"}, {"compound": "c1coc(CNc2ncnc3nc[nH]c23)c1", "outcome": "inactive"}, {"compound": "O=S(=O)(O)c1cccc2c(S(=O)(=O)O)cccc12", "outcome": "inactive"}, {"compound": "Nc1ccccn1", "outcome": "inactive"}, {"compound": "CN1CCC(=C2c3ccccc3CCc3cccnc32)CC1", "outcome": "inactive"}, {"compound": "NC(CCC(=O)O)C(=O)O", "note": "(stereo not given)", "outcome": "inactive"}, {"compound": "O=C(CO)[C@@H](O)[C@H](O)[C@H](O)CO", "outcome": "inactive"}, {"compound": "CC(C)C1CCC(O)CC1", "note": "(stereo not given)", "outcome": "inactive"}, {"compound": "C[C@@H]1C[C@H]2[C@@H]3C[C@H](F)C4=CC(=O)C(Cl)=C[C@]4(C)[C@@]3(F)[C@@H](O)C[C@]2(C)[C@@]1(O)C(=O)CO", "outcome": "inactive"}, {"compound": "C[N+](C)(CCOc1ccccc1)Cc1cccs1", "outcome": "inactive"}, {"compound": "Cc1ccc(C(=O)Nc2ccc(S(=O)(=O)O)c3cc(S(=O)(=O)O)cc(S(=O)(=O)O)c23)cc1NC(=O)c1cccc(NC(=O)Nc2cccc(C(=O)Nc3cc(C(=O)Nc4ccc(S(=O)(=O)O)c5cc(S(=O)(=O)O)cc(S(=O)(=O)O)c45)ccc3C)c2)c1", "outcome": "inactive"}, {"compound": "CO[C@@]1(NC(=O)CSC[C@@H](N)C(=O)O)C(=O)N2C(C(=O)O)=C(CSc3nnnn3C)CS[C@@H]21", "outcome": "inactive"}, {"compound": "[K+]", "outcome": "inactive"}, {"compound": "CN(C)CCN(C)CCN(C)C", "outcome": "inactive"}, {"compound": "CC(=O)Nc1ccc(OCC(O)CNC(C)C)cc1", "note": "(stereo not given)", "outcome": "inactive"}, {"compound": "CC1OC1C1CCC2(C)OC2C1", "note": "(stereo not given)", "outcome": "inactive"}, {"compound": "CC(=O)c1ccc2ccccc2c1", "outcome": "inactive"}, {"compound": "C=CCCC(=O)O", "outcome": "inactive"}, {"compound": "CC(C)(C)c1ccc(-c2ccc(C(C)(C)C)cc2)cc1", "outcome": "inactive"}, {"compound": "CCCCN(CCC(=O)OCC)C(C)=O", "outcome": "inactive"}, {"compound": "O=C(c1ccccc1O)c1ccccc1O", "outcome": "inactive"}, {"compound": "Clc1cc(Cl)c(Cl)nc1Cl", "outcome": "inactive"}, {"compound": "CCN(CC#N)c1cccc(C)c1", "outcome": "inactive"}]}]}
